The list is not random: actives were taken first. Their share in the collection is about 5.2%.
Yeast superoxide: reduction of superoxide in aged yeast, primary screen, HTS. superoxide response (% of plate mean), % at 10 µM. S. cerevisiae aged cells, superoxide DHE fluorescence; hits give low values. 330,000 tested, 0.18% active;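 active means superoxide response under a set limit, about three screen SD below normal, cut at about 65% in these data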;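 further: yeast aged for seven days with compound at 30 °C before DHE staining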
PfM18AAP inh: PfM18AAP inhibitors, malaria aminopeptidase, primary screen, biochemical, QFRET, recombinant enzyme | M18 aspartyl aminopeptidase (Plasmodium falciparum 3D7) | H-Glu-NHMec fluorogenic cleavage | inhibition, % at 7.35 µM | 290,000 tested, 1.2% active | AID 1822, 2009;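 active means inhibition above the campaign mean inhibition over all tested compounds plus 3 SD, cut at about 28% in these data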
ALR inh: inhibitors of human ALR sulfhydryl oxidase, primary screen, biochemical, H2O2 detection, HRP-luminol luminescence, single point; AID 485317, 2010; inhibition, % (concentration not given with the values); 290,000 tested, 3.8% active; purified ALR, DTT oxidation;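 active means mean replicate inhibition above about 79%, with every replicate also reaching it, limit read from the data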
Target sequence (P55789 whole entry, looked up): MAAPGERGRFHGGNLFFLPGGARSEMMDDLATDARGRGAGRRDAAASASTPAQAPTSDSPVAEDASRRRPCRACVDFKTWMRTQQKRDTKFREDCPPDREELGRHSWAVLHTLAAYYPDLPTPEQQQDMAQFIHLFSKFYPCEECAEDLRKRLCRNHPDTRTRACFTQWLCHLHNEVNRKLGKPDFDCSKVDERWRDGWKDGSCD
APOBEC3A inh: APOBEC3A ssDNA deaminase inhibitors, primary screen, selectivity assay for APOBEC3G inhibitor project, biochemical, FAM/TAMRA oligo cleavage fluorescence; DNA dC->dU-editing enzyme APOBEC-3A (Homo sapiens), P31941; recombinant A3A, FAM/TAMRA ssDNA deamination fluorescence; inhibition, % at 20 µM; 330,000 tested, 0.41% active; AID 493011, 2011;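 active means at least 40% inhibition at 20 µM here, with at most 30% in a related deaminase screen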
Target sequence (P31941 whole entry, looked up): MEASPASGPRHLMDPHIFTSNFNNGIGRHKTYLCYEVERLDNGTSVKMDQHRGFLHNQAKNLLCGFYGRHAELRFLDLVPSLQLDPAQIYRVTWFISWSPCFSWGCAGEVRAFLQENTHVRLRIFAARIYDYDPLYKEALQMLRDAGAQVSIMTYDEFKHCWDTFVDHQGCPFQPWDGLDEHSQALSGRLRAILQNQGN
NRP1-CendR mod: modulators of CendR peptide binding to NRP-1, primary screen, biochemical, fluorescence polarization, uHTS | Neuropilin-1 (Homo sapiens), O14786 | FAM-RPARPAR peptide binding to NRP-1 | inhibition, % at 25 µM | 360,000 tested, 0.85% active;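 active means inhibition or corrected inhibition above about 18%, plus a signal ratio from 0.5 to 1.5, limit read from the data, passing the limit was not always enough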
APOBEC3G inh: APOBEC3G DNA deaminase inhibitors, primary screen, biochemical, fluorescence, single-stranded DNA substrate, uHTS | recombinant A3G, ssDNA deamination FAM/TAMRA fluorescence | DNA dC->dU-editing enzyme APOBEC-3G (Homo sapiens), Q9HC16 | inhibition, % at 20 µM | 330,000 tested, 0.28% active;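 active means inhibition of at least 40% at 20 µM, with no more than 30% in the related APOBEC3A deaminase screen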
A number is an active result; 0 = inactive; - = no result shown.

SMILES	Yeast superoxide	PfM18AAP inh	ALR inh	APOBEC3A inh	NRP1-CendR mod	APOBEC3G inh
CCOC(=O)/C=C1\SCC(=O)N1CC(=O)Nc1ccc(C(C)C)cc1	0	0	0	0	0	0
COc1ccc(Cl)cc1N(CC(=O)N1CCC(C)CC1)S(C)(=O)=O	0	0	-	0	0	0
C=CCN1C(=O)C2(OCCCO2)c2ccccc21	0	0	0	0	0	0
Cc1cc(C(=O)NNc2ccc(F)cc2F)no1	0	0	98	0	0	0
COc1cc(-c2nc3c(c(C)nn3-c3ccccc3)c3cc(OC)c(OC)cc23)ccc1O	0	0	0	0	0	0
CC(=O)c1cccc(NS(=O)(=O)c2ccc(-c3cc(C)no3)s2)c1	0	0	0	0	0	0
CC(CCc1ccccc1)NC(=O)CNC(=O)c1cccs1 (stereo not drawn)	0	0	0	0	28.5	0
CCOC(=O)C1CCN(C(=O)CCc2c(C)nc3c(-c4ccc(F)cc4)c(C)nn3c2C)CC1	0	0	0	0	0	0
COCCn1c(SCC(=O)c2cccc(OC)c2)nnc1-c1ccco1	0	0	93.0	0	0	0
COc1cc(/C=N/NC(=O)NC23CC4CC(CC(C4)C2)C3)ccc1O	0	0	95.5	0	0	0
CCCCn1c(CCCNC(=O)c2ccco2)nc2ccccc21	0	0	0	0	22.2	0
Cc1ccc(S(=O)(=O)CCC(=O)Oc2ccc3c(C)cc(=O)oc3c2)cc1	0	-	-	0	0	0
O=C(NNC(=O)c1csc(N2CCOCC2)n1)c1ccc(=O)[nH]c1	0	-	-	0	25	0
CCC(C)[C@H](N)c1nnc(SCC(=O)c2ccc(Cl)cc2)o1 (stereo partly drawn)	0	0	98	0	0	0
CN1C(=O)S/C(=C/c2ccc(OCc3cccc(C(=O)O)c3)cc2)C1=O	0	0	0	0	0	0
O=C(CN1CCOc2ccccc21)NC1CCCCCCC1	0	0	99	0	0	0
O=C(Nc1ccc2c(c1)OCCO2)C1C(=O)Nc2ccccc2C(=O)N1C1CCCCC1 (stereo not drawn)	-	-	-	-	21	-
CCOC(=O)COc1ccc(S(=O)(=O)NC2CC2)cc1	58	0	0	0	0	0
COc1cccc(/C=C2/SC(=O)N(C)C2=O)c1OCc1ccc(C(=O)O)cc1	0	28.9	0	0	0	0
O=C(NNC(=S)Nc1ccccc1Cl)c1ccccc1Cl	0	0	90	0	0	0
Cc1cccc(NCc2ccc(N(C)C)cc2)n1	0	0	82	0	0	0
COc1ccc(N2CCN(S(=O)(=O)CCNC(=O)COc3ccccc3OC)CC2)cc1	0	0	92.5	0	0	0
CCOc1ccc(S(=O)(=O)NNS(=O)(=O)c2ccc(C)cc2C)cc1	0	0	99	0	0	0
Cc1ccc(SCCNS(=O)(=O)c2ccc3c(c2)OCCO3)cc1	0	0	0	0	0	0
CC1CCc2c(ccc3ccccc23)C1=O (stereo not drawn)	-	-	-	-	0	-
SMILES	Yeast superoxide	PfM18AAP inh	ALR inh	APOBEC3A inh	NRP1-CendR mod	APOBEC3G inh
CCOC(=O)c1c(C)c(C(=O)NCC2CCCO2)c(C)n1CC (stereo not drawn)	0	0	0	0	0	0
CCCCCCn1c(N2CCCC2)nc2c1c(=O)n(C)c(=O)n2C	0	0	97	0	0	0
CCOc1ccc(-c2nc(CSCC(=O)NCC3CCCO3)c(C)o2)cc1 (stereo not drawn)	0	0	99.5	0	0	0
CCCn1nc(C(=O)Nc2cc(OCC)c(N3CCOCC3)cc2OCC)c2ccccc2c1=O	-	-	-	-	22	-
COc1ccc2nc(N3CCCC3)[nH]c2c1	0	0	96	0	0	0
Nc1ccc(C(=O)OCC(=O)Nc2cccc(S(=O)(=O)NC3=NCCCCC3)c2)cc1[N+](=O)[O-]	0	-	0	0	0	0
O=C(NCC(=O)N1CCN(c2ccccc2)CC1)c1cccs1	0	0	96.1	0	0	0
O=C(c1cccs1)N1CCN(c2cc(Cl)ccc2Cl)CC1	0	0	0	0	0	0
CCOc1ccc(S(=O)(=O)N(CC(=O)NC2CCCCC2C)Cc2ccco2)cc1 (stereo not drawn)	0	0	-	0	0	0
O=S(=O)(c1ccccc1)c1cnc2ccccc2c1	0	-	-	0	26.5	0

Screening data: PubChem, several laboratories
